As usually defined, the residual activity is the signal under treatment as a percentage of the control signal.

Among the data in ChEMBL document CHEMBL2218924, “A broad activity screen in support of a chemogenomic map for kinase signalling research and drug discovery” (Biochem J, 2013) are residual activity values, retold here.

In test [1] the target is BDNF/NT-3 growth factors receptor (Homo sapiens) (UniProt Q16620). As to conditions: at 10 µM.
The target of test [2] is T1, Tyrosine-protein kinase TXK (Homo sapiens) (UniProt P42681).
T1 sequence (whole entry): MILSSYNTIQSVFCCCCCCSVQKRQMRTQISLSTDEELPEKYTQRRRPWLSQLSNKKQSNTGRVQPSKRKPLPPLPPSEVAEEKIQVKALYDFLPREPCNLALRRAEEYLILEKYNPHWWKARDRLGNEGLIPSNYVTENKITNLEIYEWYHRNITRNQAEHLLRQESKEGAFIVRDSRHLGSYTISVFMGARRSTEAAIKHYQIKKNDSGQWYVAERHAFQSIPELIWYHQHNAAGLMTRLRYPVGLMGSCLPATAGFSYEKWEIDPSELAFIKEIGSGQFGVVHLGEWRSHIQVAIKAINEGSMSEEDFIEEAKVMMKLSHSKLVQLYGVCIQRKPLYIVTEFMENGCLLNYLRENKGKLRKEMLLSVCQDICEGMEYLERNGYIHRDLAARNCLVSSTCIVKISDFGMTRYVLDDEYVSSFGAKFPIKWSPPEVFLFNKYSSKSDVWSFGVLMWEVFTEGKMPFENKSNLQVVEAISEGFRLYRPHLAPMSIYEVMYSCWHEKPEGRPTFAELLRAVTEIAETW
The following applies: at 1 µM.

The target of test [3] is T1, Tyrosine-protein kinase TXK (Homo sapiens). As to conditions: at 10 µM.
Test [4] has as its target Serine/threonine-protein kinase VRK2 (Homo sapiens) (UniProt Q86Y07). As to conditions: at 1 µM.
For test [5] the target is unchanged. The following applies: at 10 µM.
Test [6] addresses T2, Serine/threonine-protein kinase ULK2 (Homo sapiens) (UniProt Q8IYT8).
T2 sequence (whole entry): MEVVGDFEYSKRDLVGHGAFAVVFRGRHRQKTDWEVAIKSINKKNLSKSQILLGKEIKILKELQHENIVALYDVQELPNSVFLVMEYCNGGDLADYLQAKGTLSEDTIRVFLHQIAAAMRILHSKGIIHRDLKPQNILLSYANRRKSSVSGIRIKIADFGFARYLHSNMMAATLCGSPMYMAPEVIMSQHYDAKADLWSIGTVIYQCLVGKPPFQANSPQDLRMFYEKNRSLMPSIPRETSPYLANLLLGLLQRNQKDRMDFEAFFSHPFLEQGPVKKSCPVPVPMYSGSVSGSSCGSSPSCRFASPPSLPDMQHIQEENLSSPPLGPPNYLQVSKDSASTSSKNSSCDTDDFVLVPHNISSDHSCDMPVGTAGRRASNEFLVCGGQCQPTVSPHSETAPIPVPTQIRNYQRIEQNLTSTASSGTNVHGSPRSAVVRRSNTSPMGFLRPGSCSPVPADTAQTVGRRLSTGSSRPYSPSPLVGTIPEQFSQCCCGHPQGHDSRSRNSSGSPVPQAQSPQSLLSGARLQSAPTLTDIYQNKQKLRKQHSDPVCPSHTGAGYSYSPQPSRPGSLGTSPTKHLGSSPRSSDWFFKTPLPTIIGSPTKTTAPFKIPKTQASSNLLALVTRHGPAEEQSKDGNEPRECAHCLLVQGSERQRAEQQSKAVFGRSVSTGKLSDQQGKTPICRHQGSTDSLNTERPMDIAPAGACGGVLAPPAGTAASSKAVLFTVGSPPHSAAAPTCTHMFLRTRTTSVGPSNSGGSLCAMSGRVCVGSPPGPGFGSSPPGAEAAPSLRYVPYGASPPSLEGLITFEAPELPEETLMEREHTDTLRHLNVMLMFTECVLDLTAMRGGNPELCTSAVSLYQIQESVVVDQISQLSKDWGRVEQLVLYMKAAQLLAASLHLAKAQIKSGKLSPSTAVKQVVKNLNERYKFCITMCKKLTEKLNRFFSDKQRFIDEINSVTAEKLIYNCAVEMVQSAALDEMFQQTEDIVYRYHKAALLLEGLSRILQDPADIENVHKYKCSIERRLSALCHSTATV
As to conditions: at 1 µM.

The target in test [7] is T2, Serine/threonine-protein kinase ULK2 (Homo sapiens). As to conditions: at 10 µM.
In test [8] the target is T3, Serine/threonine-protein kinase ULK3 (Homo sapiens) (UniProt Q6PHR2).
T3 sequence (whole entry): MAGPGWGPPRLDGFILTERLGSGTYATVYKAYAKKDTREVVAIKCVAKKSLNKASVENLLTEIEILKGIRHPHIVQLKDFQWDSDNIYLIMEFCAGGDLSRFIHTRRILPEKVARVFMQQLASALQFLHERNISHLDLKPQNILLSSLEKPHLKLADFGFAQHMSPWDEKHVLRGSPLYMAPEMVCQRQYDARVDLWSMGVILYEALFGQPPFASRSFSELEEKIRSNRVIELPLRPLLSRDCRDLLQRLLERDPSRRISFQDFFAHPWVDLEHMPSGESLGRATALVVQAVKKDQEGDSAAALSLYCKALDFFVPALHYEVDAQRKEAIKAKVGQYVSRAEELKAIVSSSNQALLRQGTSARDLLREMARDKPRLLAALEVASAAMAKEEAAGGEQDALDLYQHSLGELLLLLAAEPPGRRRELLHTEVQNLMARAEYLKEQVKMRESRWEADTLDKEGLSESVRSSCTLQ
The following applies: at 1 µM.

The target in test [9] is T3, Serine/threonine-protein kinase ULK3 (Homo sapiens). The following applies: at 10 µM.
In test [10] the target is Serine/threonine-protein kinase WNK2 (Homo sapiens) (UniProt Q9Y3S1). As to conditions: at 1 µM.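 Also: residual WNK2 kinase activity expressed as percent of uninhibited control, assayed in MOPS buffer at pH 7.0 containing EDTA.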
Chain of Serine/threonine-protein kinase WNK2 (Homo sapiens) (Q9Y3S1 whole entry): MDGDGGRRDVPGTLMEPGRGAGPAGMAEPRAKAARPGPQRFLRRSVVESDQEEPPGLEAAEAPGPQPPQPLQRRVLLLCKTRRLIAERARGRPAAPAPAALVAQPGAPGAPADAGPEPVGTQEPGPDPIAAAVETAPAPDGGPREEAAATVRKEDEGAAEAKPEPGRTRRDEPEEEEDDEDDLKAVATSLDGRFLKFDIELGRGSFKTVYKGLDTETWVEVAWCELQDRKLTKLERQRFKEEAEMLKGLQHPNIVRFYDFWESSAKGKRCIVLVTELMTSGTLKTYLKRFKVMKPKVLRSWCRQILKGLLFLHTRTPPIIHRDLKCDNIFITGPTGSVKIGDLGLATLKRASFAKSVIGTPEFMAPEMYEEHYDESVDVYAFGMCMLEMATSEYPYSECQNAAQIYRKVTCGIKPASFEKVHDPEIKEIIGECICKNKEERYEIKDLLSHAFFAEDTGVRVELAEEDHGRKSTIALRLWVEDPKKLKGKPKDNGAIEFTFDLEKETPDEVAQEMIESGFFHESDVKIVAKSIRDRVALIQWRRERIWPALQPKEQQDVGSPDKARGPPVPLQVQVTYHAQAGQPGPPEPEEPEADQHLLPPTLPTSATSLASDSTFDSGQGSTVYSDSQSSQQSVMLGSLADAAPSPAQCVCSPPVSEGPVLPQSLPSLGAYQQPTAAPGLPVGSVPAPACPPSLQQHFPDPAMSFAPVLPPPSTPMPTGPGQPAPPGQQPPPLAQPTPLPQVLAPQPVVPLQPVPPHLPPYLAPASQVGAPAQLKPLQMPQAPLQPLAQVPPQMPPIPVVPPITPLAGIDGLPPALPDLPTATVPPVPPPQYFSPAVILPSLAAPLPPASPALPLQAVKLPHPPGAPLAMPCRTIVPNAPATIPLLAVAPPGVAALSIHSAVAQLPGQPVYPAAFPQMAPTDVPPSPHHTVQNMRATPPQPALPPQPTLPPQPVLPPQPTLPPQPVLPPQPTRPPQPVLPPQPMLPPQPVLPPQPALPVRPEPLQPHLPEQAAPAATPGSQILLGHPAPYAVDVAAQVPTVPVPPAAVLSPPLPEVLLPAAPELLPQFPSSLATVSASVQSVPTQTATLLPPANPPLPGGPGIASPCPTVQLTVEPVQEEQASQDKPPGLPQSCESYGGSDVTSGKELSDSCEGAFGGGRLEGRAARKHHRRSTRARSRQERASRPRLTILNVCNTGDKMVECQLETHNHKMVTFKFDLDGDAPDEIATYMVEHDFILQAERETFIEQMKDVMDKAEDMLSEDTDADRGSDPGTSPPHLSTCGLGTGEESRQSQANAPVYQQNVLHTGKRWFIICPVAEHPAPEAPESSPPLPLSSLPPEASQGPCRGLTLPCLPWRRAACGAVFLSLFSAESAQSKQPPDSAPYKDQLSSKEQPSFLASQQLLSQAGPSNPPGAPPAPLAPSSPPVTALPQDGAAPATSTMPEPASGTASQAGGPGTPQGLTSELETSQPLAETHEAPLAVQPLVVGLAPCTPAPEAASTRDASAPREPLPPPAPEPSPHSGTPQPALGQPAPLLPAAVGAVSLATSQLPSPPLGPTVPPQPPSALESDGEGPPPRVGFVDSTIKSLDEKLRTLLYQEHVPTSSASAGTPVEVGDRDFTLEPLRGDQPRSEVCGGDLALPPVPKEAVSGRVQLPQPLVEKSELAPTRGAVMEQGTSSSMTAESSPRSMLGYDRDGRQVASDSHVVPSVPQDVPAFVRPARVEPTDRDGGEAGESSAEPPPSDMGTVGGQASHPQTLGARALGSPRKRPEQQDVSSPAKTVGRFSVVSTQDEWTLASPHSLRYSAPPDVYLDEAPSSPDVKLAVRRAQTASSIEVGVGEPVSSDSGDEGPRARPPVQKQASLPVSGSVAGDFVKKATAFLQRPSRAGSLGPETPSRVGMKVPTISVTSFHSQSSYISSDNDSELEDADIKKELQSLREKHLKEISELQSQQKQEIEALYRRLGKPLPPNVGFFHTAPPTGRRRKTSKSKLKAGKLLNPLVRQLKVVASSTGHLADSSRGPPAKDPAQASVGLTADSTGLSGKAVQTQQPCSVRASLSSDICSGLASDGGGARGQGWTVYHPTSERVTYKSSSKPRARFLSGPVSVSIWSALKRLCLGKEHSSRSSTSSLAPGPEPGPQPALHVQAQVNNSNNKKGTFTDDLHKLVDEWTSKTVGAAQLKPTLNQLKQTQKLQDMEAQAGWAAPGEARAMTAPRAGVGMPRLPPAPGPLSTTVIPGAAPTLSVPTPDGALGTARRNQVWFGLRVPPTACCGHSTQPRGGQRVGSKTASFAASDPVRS

Each structure is given as a SMILES string.

Chain of BDNF/NT-3 growth factors receptor (Homo sapiens) (Q16620 32-822 limits assumed): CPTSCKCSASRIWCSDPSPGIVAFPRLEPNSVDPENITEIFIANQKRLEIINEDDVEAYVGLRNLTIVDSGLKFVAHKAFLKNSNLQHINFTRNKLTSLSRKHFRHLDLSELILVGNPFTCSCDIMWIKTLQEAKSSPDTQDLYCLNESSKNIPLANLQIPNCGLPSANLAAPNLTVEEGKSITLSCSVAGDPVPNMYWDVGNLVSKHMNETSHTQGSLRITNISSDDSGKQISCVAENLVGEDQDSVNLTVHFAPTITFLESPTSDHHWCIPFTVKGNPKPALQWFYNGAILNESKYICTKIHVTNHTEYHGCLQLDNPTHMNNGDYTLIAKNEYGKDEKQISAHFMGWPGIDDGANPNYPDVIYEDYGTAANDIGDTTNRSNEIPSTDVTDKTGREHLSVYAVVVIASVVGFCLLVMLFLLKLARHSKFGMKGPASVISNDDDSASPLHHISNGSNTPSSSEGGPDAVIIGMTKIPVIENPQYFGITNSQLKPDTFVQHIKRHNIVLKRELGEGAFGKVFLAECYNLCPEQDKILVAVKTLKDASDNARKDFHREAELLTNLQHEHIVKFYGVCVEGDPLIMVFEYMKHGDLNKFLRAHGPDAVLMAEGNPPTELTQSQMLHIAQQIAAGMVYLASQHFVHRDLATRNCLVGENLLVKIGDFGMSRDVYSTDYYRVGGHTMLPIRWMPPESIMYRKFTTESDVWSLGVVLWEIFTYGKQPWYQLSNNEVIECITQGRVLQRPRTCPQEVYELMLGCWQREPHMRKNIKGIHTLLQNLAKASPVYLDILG
Chain of Serine/threonine-protein kinase VRK2 (Homo sapiens) (Q86Y07 whole entry): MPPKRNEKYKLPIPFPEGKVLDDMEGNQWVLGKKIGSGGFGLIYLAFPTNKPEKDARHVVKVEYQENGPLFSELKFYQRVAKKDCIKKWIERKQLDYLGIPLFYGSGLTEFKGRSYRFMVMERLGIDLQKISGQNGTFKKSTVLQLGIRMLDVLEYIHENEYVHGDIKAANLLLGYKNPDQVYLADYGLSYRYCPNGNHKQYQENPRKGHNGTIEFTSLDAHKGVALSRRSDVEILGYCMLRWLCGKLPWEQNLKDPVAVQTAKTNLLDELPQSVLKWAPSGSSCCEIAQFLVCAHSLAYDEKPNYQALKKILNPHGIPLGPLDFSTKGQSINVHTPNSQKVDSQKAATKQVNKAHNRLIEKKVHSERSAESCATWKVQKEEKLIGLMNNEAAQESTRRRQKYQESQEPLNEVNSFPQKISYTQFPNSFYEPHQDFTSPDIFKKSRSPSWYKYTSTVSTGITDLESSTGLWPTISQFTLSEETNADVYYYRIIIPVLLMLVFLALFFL

As to `NC(=O)c1ccc(-c2nc(-c3ccc4c(c3)OCCO4)c(-c3ccccn3)[nH]2)cc1`, the residual activity in test [1] was 68%; in test [2], 90%; in [3], 94%; in [4] it was 118% (inactive); in [5], 98%.

As to `COc1ccc(COc2ccc(Cc3cnc(N)nc3N)cc2OC)cc1`, the figures for the residual activity in [1] and in [3] were -12% and 68%, respectively.

As to `Cn1sc(=O)n(Cc2ccccc2)c1=O`, the residual activity stood at 83% in test [2]; 88% in test [3]; 90% in test [6]; 93% in [7]; 92% in test [8]; 92% in [9]. Also, the residual activity in test [4] is 98% (inactive); in test [5], 90%; in test [10] it was 96% (inactive).

For the molecule `Nc1nc(Nc2ccc(S(N)(=O)=O)cc2)nn1C(=O)c1c(F)cccc1F`, the residual activity in test [1] was 5%; in [3] it was 41%; in test [7] it was 39%; in test [8], 46%; in test [9], 9%; in test [4], 97% (inactive). In addition, the residual activity was 69% in [5] and 96% (inactive) in test [10].

Take `O=C(Nc1ccc(Cl)cc1)c1ccccc1NCc1ccncc1`: the residual activity came out at 99% in test [1] and 102% in test [6].

For the molecule `NC(=O)c1cccc(-c2cc(Nc3ccc(OC(F)(F)F)cc3)ncn2)c1`, the residual activity was 100% in [8], 93% in [9] and 124% (inactive) in [10].

As for `CCCCc1c(-c2ccc(O)cc2)[nH]c2nccnc12`, the residual activity is 45% in test [1]; 87% in test [6]; 93% in test [7]; 73% in test [8]; 31% in test [9].

With `Nc1ncnc2c1cnn2-c1ccccc1`, the residual activity in test [1] was 97%; in test [3] it was 78%; in test [6], 101%; in test [7] it was 98%; in test [9], 91%; in test [4], 102% (inactive). The residual activity in test [5] worked out at 90%.

Regarding `COc1ccc(Cl)cc1NC(=O)Nc1cc(C)nc2ccccc12`, the residual activity is 60% in test [3]; 85% in test [7]; 96% in test [9]; 98% (inactive) in test [4]; 94% in test [5].

Consider `Fc1ccc(-c2nc3n(c2-c2ccncc2)CCS3)cc1`, for which the residual activity in [2] came out at 93%; in test [5], 80%.

As to `N#Cc1c(NC(=O)c2cccc3ccccc23)sc2c1CCCC2`, the residual activity in [2] amounted to 90%; in [3], 80%.

For the molecule `O=C1Cc2c([nH]c3ccc([N+](=O)[O-])cc23)-c2ccccc2N1`, the residual activity came out at 49% in test [2]; 39% in test [3]; 49% in test [6]; 45% in [7]; 75% in [8]; 53% in [9].

As for `N#C/C(=C1/Nc2ccccc2S1)c1ccnc(NCCc2cccnc2)n1`, the residual activity in test [1] was 44%; in [10] it was 63% (inactive).

`Oc1cccc(-c2nc(N3CCOCC3)c3oc4ncccc4c3n2)c1`: the residual activity in [2] is 93%; in [3] it was 92%; in test [7] it was 81%; in [9], 92%; in test [5], 89%.

With `Nc1ncnc2[nH]nc(Nc3ccc(F)cc3)c12`, the residual activity was 66% in test [2]; 18% in test [3]; 120% in test [6]; 95% in [7]; 97% in [8]; 74% in [9]. The residual activity in test [4] was 97% (inactive); in test [5], 81%; in test [10] it was 101% (inactive).

As for `O=S(=O)(NCCNC/C=C/c1ccc(Br)cc1)c1cccc2cnccc12`, the values for the residual activity in [2] and in [3] were 74% and 61%, respectively.

In the case of `O=C1Nc2ccccc2/C1=C\c1c(Cl)[nH]c2ccccc12`, the residual activity in test [1] was 57%; in test [2], 83%; in test [3], 74%; in [4], 76% (inactive); in [5], 28%.

`CC(C)[C@H](CO)Nc1nc(Nc2cc(N)cc(Cl)c2)c2ncn(C(C)C)c2n1`: the residual activity was 63% in test [2]; 17% in test [3]; 41% in test [8]; 8% in test [9]; 87% (inactive) in test [10].

Consider `CCN1/C(=C/C(C)=O)Sc2ccc(OC)cc21`, for which the residual activity in test [2] was 81%; in test [3], 77%; in test [10] it was 76% (inactive).

With `O=C1Cc2c([nH]c3ccc(Br)cc23)-c2ccccc2N1`, the residual activity in [1] is 66%; in test [4] it was 99% (inactive); in [5], 90%; in test [10] it was 93% (inactive).

As for `O=C1NC(=O)C(c2c[nH]c3ccccc23)=C1c1c[nH]c2ccccc12`, the residual activity in [1] was 24%; in test [5], 75%.
